Test results reported in PubChem BioAssay (NCI).
Compounds without any hit were thinned out: in the full panel of roughly 83,000, 20% have a hit.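 Assay: single dose, 48 h. Readout: percent growth (0 = no net growth; negative = cell death). Active: <10.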 Unmarked numbers belong to inactive results. Calls of active or inactive are those of the source.

Experiments:
Assay in all cases: NCI-60 one-dose screen, 48 h (100 = growth as untreated, 0 = no growth, -100 = all killed)
Settings in all cases: 10 µM unless noted
[1] = system: NCI-H23 lung
[2] = system: NCI-H226 lung
[3] = system: NCI-H322M lung
[4] = system: HOP-62 NSCLC
[5] = system: NCI-H460 lung
[6] = system: HOP-92 NSCLC
[7] = system: NCI-H522 lung
[8] = system: A549/ATCC NSCLC
[9] = system: 786-0 renal
[10] = system: COLO 205 colon
[11] = system: DU-145 prostate
[12] = system: K-562 leukemia
[13] = system: MALME-3M melanoma
[14] = system: MDA-MB-231 breast
[15] = system: RXF 393 renal
[16] = system: SF-268 CNS
[17] = system: SF-295 CNS
[18] = system: SF-539 CNS
[19] = system: UACC-257 melanoma
[20] = system: M14 melanoma

Row | Structure (SMILES) | growth [1] | growth [2] | growth [3] | growth [4] | growth [5] | growth [6] | growth [7] | growth [8] | growth [9] | growth [10] | growth [11] | growth [12] | growth [13] | growth [14] | growth [15] | growth [16] | growth [17] | growth [18] | growth [19] | growth [20]
1 | C[N+]1=C(/C=C\C=C\c2ccccc2)C(C)(C)c2ccccc21 | 18.7% | 63.8% | 81.2% | 52% | 43.4% | -7.51% (active) | -3.08% (active) | 28% | 33.6% | -43.4% (active) | 48.7% | 4.69% (active) | -17.8% (active) | 9.89% (active) | 38% | 38.5% | 72.4% | 8.59% (active) | 8.91% (active) | 20.5%
2 | O=C(Nc1ncc(Cc2cccc(C(F)(F)F)c2)s1)c1ccc2c(c1)OCCO2 | 31.2% | 21.3% | 54.1% | 25.2% | 6.46% (active) | 51.3% | 8.7% (active) | 17.2% | 39.9% | -7.82% (active) | 15.1% | 8.17% (active) | 50.1% | 30.2% | 19.6% | 38.3% | 8.97% (active) | -0.654% (active) | 45.5% | 21.6%
3 | COc1ccc2c(O)c(/C=C3\N=Nc4nc(C)ccc43)oc2c1CC1CCNCC1 | 67.2% | 57.5% | 80.8% | 64.3% | 79.3% | 39.2% | 43.4% | 68.2% | 54.1% | 78.4% | 87.9% | 49.3% | 19.1% | 34.6% | -0.196% (active) | 67.4% | 90% | 55.9% | 74.5% | 35.4%
4 | O=C(N=Nc1c(O)[nH]c2ccccc12)Nc1ccc(Br)cc1 | 101% | 83.6% | 70.9% | 98.4% | 92.1% | 66.5% | 72.3% | 98.9% | 89.6% | 97.8% | 93.3% | 79% | 86.1% | 110% | 82.4% | 86.2% | 93% | 83.6% | 115% | 89.8%
5 | O=C1/C(=C/c2cn(-c3ccccc3)nc2-c2ccccc2)SC(=S)N1c1ccc(Cl)cc1 | 87.5% | 71.2% | 64.8% | 52.7% | 47.5% | 43.3% | 83.7% | 68.8% | 85.5% | 111% | 74.6% | 63.8% | 95.4% | 79.8% | 88.4% | 62.5% | 44.6% | 84.2% | 89.8% | 65.8%
6 | COc1ccccc1/C=C1\COc2ccc(O)c(O)c2C1=O | 40.8% | 76% | 46.2% | 17.3% | 24.6% | 29.6% | -42.3% (active) | 50.6% | 2.1% (active) | 77.9% | 5.75% (active) | 2.89% (active) | 6.18% (active) | 17.4% | 36.6% | 32% | 90.8% | -23.5% (active) | 33.6% | 29%
7 | COc1ccc(C/C(C)=C(/c2ccc(OCCN3CCCC3)cc2)c2ccc(OC(=O)NCc3ccccc3)cc2)cc1 | 93.6% | 102% | 92% | 91.9% | 63.8% | 66.2% | 92.6% | 72.3% | 69.8% | 77% | 95% | 1.16% (active) | 83.6% | 101% | 76.8% | 86.5% | 95.2% | 82.5% | 107% | -20.8% (active)
8 | COc1ccc(-c2cc(-c3cccc(Cl)c3)c(C#N)c(=O)[nH]2)c(OC)c1 | 92.2% | 101% | 96% | 99.2% | 98.7% | 68% | 90.6% | 96.4% | 89.7% | 121% | 97.3% | 98.2% | 93.7% | 102% | 90.8% | 90% | 98.2% | 92.6% | 102% | 98.2%
9 | C/C=C(/C)C(=O)O[C@@H]1CC(C)(C)CC2C34OC(=O)[C@@]21CC[C@@]3(C)[C@]1(C)CCC2C(C)(C)C(=O)CC[C@]2(C)C1C[C@@H]4Cl (stereo not given in full) | 95.4% | 86.7% | 98.2% | 94.5% | 97.7% | 74.7% | 93% | 91% | 90.4% | 98.8% | 104% | 85.6% | 90.8% | 93.4% | 108% | 93% | 97.3% | 85% | 89.8% | 93.1%
10 | C=C(C)[C@@H]1CC[C@]2(C(=O)O)CC[C@]3(C)[C@H](CC[C@@H]4[C@@]5(C)CCC(N)C(C)(C)[C@@H]5CC[C@]43C)[C@@H]12 (stereo not given in full) | 81.5% | 100% | 68.9% | 80.4% | 33.1% | 88.1% | 11.7% | 47.9% | 0.398% (active) | -21.4% (active) | 33.1% | -28.2% (active) | -61.3% (active) | 18.3% | 81.3% | 91.3% | 73.7% | 96.5% | 93.2% | 27.1%
11 | CCOC(=O)c1cnn(-c2ccc(S(N)(=O)=O)cc2)c1N | 95.5% | 92% | 99.8% | 95.9% | 104% | 105% | 96.2% | 103% | 95.6% | 140% | 132% | 87.7% | 104% | 111% | 95.9% | 161% | 110% | 101% | 96.1% | 98.9%
12 | COc1ccc(Oc2nc(Nc3ccc(N4CCOCC4)cc3)ncc2NC(=O)c2cccc(C(F)(F)F)c2)cc1 | 87.3% | 81.2% | 83.6% | 94.4% | 70.2% | 76.7% | 0.64% (active) | 66% | 87.8% | 84.8% | 91.9% | 56% | 97.5% | 69.1% | 65.6% | 89.5% | 85.6% | 77.3% | 98.2% | 80.7%
13 | CC1=C2[C@@H](CC1)[C@]1(C)O[C@@](C3CC3)(C[C@H]1OC(=O)CO)[C@H]2OC(=O)/C=C/c1ccccc1 | 103% | 86.7% | 82.2% | 89.6% | 90.7% | 82.2% | 88.4% | 79% | 73.2% | 116% | 105% | 79.4% | 90.9% | 81.2% | 38.4% | 41% | 100% | 109% | 92.1% | 96.4%
14 | CCN(CC)CCOc1ccccc1C | 111% | 116% | 115% | 93.8% | 109% | 94.6% | 92.6% | 98.6% | 98.8% | 111% | 113% | 97.5% | 105% | 103% | 160% | 120% | 101% | 93.7% | 106% | 98.8%
15 | O=C(NCc1ccc(Cn2c(=O)sn(-c3ccc(Cl)cc3)c2=O)cc1)OCc1ccc2c(Cl)cc(Cl)c(O)c2n1 | 44.1% | 56.9% | 45.7% | 38.3% | 21.7% | 64.7% | 68.8% | 30.5% | 55.8% | 109% | 44.8% | 29.8% | 78.3% | 72% | 25.8% | 54.6% | 18.2% | 42.5% | 78.1% | 50.5%
